# Reference: the supplement of paper PMC8728848
# The full list was thinned out, with the strongest signals kept by preference.
# Assays:
# Assay in all cases: glycan array binding signal (z-score within array); higher = stronger binding
# Conditions in all cases: glycan notation: IUPAC condensed, linker removed
# Fuc(a1-2)Gal(b1-4)GlcNAc = biological target: Fuc(a1-2)Gal(b1-4)GlcNAc
# In short: (§1)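 Negative Z-scores can be read as non-binding. The Z-score is calculated within each array and then averaged across arrays of one protein sequence at different concentrations or buffers and across linkers. Arrays, 3228 in all, were curated from the Consortium for Functional Glycomics database and kept only where the protein sequence was available.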
# [1] = biological target: Fuc(a1-2)Gal(b1-4)GlcNAc(b1-2)[Fuc(a1-2)Gal(b1-4)GlcNAc(b1-4)]Man(a1-3)[Fuc(a1-2)Gal(b1-4)GlcNAc(b1-2)Man(a1-6)]Man(b1-4)GlcNAc(b1-4)GlcNAc
# In short: as §1
# [2] = biological target: Fuc(a1-2)[Gal(a1-3)]Gal(b1-4)[Fuc(a1-3)]Glc
# In short: as §1
# [3] = biological target: Fuc(a1-2)[GalNAc(a1-3)]Gal(b1-3)GlcNAc(b1-2)Man(a1-3)[Fuc(a1-2)[GalNAc(a1-3)]Gal(b1-3)GlcNAc(b1-2)Man(a1-6)]Man(b1-4)GlcNAc(b1-4)GlcNAc
# In short: as §1
# [4] = biological target: Fuc(a1-3)[Gal(b1-4)]GlcNAc
# In short: as §1
# [5] = biological target: Fuc(a1-3)[Gal(b1-4)]GlcNAc(b1-3)Gal(b1-3)[Fuc(a1-4)]GlcNAc
# In short: as §1
# [6] = biological target: Gal(a1-3)[Gal(a1-4)]Gal(b1-4)GlcNAc
# In short: as §1
# Gal(a1-6)Glc = biological target: Gal(a1-6)Glc
# In short: as §1
# [7] = biological target: Gal(b1-3)GlcNAc(b1-2)[Gal(b1-3)GlcNAc(b1-6)]Man(a1-6)[Gal(b1-3)GlcNAc(b1-2)Man(a1-3)]Man(b1-4)GlcNAc(b1-4)GlcNAc
# In short: as §1
# [8] = biological target: Gal(b1-4)GlcNAc(b1-2)[Gal(b1-4)GlcNAc(b1-6)]Man(a1-6)[Gal(b1-4)GlcNAc(b1-2)Man(a1-3)]Man(b1-4)GlcNAc(b1-4)GlcNAc
# In short: as §1
# [9] = biological target: Gal(b1-4)GlcNAc(b1-3)Gal(b1-4)Glc
# In short: as §1
# [10] = biological target: Gal(b1-4)GlcNAc(b1-3)Gal(b1-4)[Fuc(a1-3)]GlcNAc(b1-3)Gal(b1-4)[Fuc(a1-3)]GlcNAc
# In short: as §1
# Gal3S(b1-4)GlcNAc = biological target: Gal3S(b1-4)GlcNAc
# In short: as §1
# [11] = biological target: Gal3S(b1-4)[Fuc(a1-3)]Glc6S
# In short: as §1
# GalNAc(b1-3)Gal = biological target: GalNAc(b1-3)Gal
# In short: as §1
# [12] = biological target: GalNAc(b1-3)Gal(a1-4)Gal(b1-4)GlcNAc(b1-3)Gal(b1-4)Glc
# In short: as §1
# [13] = biological target: GlcNAc(a1-4)Gal(b1-4)GlcNAc(b1-3)Gal(b1-4)GlcNAc(b1-3)Gal(b1-4)GlcNAc
# In short: as §1
# [14] = biological target: GlcNAc(b1-2)Man(a1-3)[GlcNAc(b1-2)Man(a1-6)]Man(b1-4)GlcNAc(b1-4)GlcNAc
# In short: as §1
# [15] = biological target: GlcNAc(b1-2)[GlcNAc(b1-4)]Man(a1-3)[GlcNAc(b1-4)][GlcNAc(b1-2)[GlcNAc(b1-6)]Man(a1-6)]Man(b1-4)GlcNAc(b1-4)GlcNAc
# In short: as §1
# [16] = biological target: GlcNAc(b1-3)Gal(b1-4)GlcNAc(b1-3)Gal(b1-4)GlcNAc
# In short: as §1
# Kdn(a2-3)Gal(b1-3)GalNAc = biological target: Kdn(a2-3)Gal(b1-3)GalNAc
# In short: as §1
# Kdn(a2-3)Gal(b1-4)GlcNAc = biological target: Kdn(a2-3)Gal(b1-4)GlcNAc
# In short: as §1
# [17] = biological target: Man(a1-2)Man(a1-2)Man(a1-3)Man
# In short: as §1
# [18] = biological target: Man(a1-2)Man(a1-2)Man(a1-6)[Man(a1-3)]Man
# In short: as §1
# [19] = biological target: Man(a1-2)Man(a1-3)[Man(a1-2)Man(a1-6)]Man
# In short: as §1
# [20] = biological target: Man(a1-2)Man(a1-3)[Man(a1-2)Man(a1-6)]Man(a1-6)[Man(a1-2)Man(a1-2)Man(a1-3)]Man
# In short: as §1
# [21] = biological target: Man(a1-2)Man(a1-3)[Man(a1-2)Man(a1-6)]Man(a1-6)[Man(a1-2)Man(a1-2)Man(a1-3)]Man(b1-4)GlcNAc(b1-4)GlcNAc
# In short: as §1
# [22] = biological target: Man(a1-2)Man(a1-3)[Man(a1-6)]Man(a1-6)[Man(a1-2)Man(a1-3)]Man(b1-4)GlcNAc(b1-4)GlcNAc
# In short: as §1
# [23] = biological target: Man(a1-2)Man(a1-6)[Man(a1-3)]Man(a1-6)[Man(a1-2)Man(a1-2)Man(a1-3)]Man
# In short: as §1
# [24] = biological target: Man(a1-2)Man(a1-6)[Man(a1-3)]Man(a1-6)[Man(a1-2)Man(a1-2)Man(a1-3)]Man(b1-4)GlcNAc(b1-4)GlcNAc
# In short: as §1
# [25] = biological target: Man(a1-3)[Man(a1-6)]Man(a1-6)[Man(a1-2)Man(a1-3)]Man(b1-4)GlcNAc(b1-4)GlcNAc
# In short: as §1
# [26] = biological target: Man(a1-3)[Man(a1-6)]Man(b1-4)GlcNAc(b1-4)GlcNAc
# In short: as §1
# [27] = biological target: Neu5Ac(a2-3)Gal(b1-3)[Fuc(a1-4)]GlcNAc(b1-3)Gal(b1-3)[Fuc(a1-4)]GlcNAc
# In short: as §1
# [28] = biological target: Neu5Ac(a2-3)Gal(b1-4)GlcNAc(b1-6)[Gal(b1-3)]GalNAc
# In short: as §1
# [29] = biological target: Neu5Ac(a2-6)Gal(b1-4)GlcNAc(b1-2)Man(a1-3)[GlcNAc(b1-2)Man(b1-4)GlcNAc(b1-2)Man(a1-6)]Man(b1-4)GlcNAc(b1-4)GlcNAc
# In short: as §1
# [30] = biological target: Neu5Ac(a2-6)GlcNAc(b1-4)GlcNAc(b1-4)GlcNAc
# In short: as §1
# [31] = biological target: Neu5Ac(a2-8)Neu5Ac(a2-3)Gal(b1-3)GalNAc(b1-4)[Neu5Ac(a2-8)Neu5Ac(a2-3)]Gal(b1-4)Glc
# In short: as §1
# [32] = biological target: Neu5Ac(a2-8)Neu5Ac(a2-8)Neu5Ac(a2-3)Gal(b1-4)Glc
# In short: as §1
# [33] = biological target: Neu5Ac(a2-8)Neu5Ac(a2-8)Neu5Ac(a2-8)Neu5Ac(a2-3)[GalNAc(b1-4)]Gal(b1-4)Glc
# In short: as §1
# Neu5Ac(b2-6)GalNAc = biological target: Neu5Ac(b2-6)GalNAc
# In short: as §1
# [34] = biological target: Neu5Gc(a2-3)Gal(b1-3)[Fuc(a1-4)]GlcNAc
# In short: as §1
# Neu5Gc(a2-3)Gal(b1-4)Glc = biological target: Neu5Gc(a2-3)Gal(b1-4)Glc
# In short: as §1
binder,measurement,setting,value
Gz-CVNH (Gibberella zeae) (protein) MGSSHHHHHHSSGLVPRGSHMGNFHESSNNIWLEDGHILHAECGNGEGDYVESTLDLDYYIGNDDGSFSWGGENFSGSASNITLDIEGDDNIPVLRAELNPMDGDPVEANVNLSERIGNDCGTLIFLA,glycan array binding signal (z-score),Fuc(a1-2)Gal(b1-4)GlcNAc,-0.133
same,glycan array binding signal (z-score),[1],-0.106
same,glycan array binding signal (z-score),[2],-0.109
same,glycan array binding signal (z-score),[3],-0.121
same,glycan array binding signal (z-score),[4],-0.14
same,glycan array binding signal (z-score),[5],-0.114
same,glycan array binding signal (z-score),[6],-0.135
same,glycan array binding signal (z-score),Gal(a1-6)Glc,-0.128
same,glycan array binding signal (z-score),[7],-0.096
same,glycan array binding signal (z-score),[8],-0.094
same,glycan array binding signal (z-score),[9],-0.114
same,glycan array binding signal (z-score),[10],-0.14
same,glycan array binding signal (z-score),Gal3S(b1-4)GlcNAc,-0.166
same,glycan array binding signal (z-score),[11],0.005
same,glycan array binding signal (z-score),GalNAc(b1-3)Gal,-0.146
same,glycan array binding signal (z-score),[12],-0.132
same,glycan array binding signal (z-score),[13],-0.131
same,glycan array binding signal (z-score),[14],-0.129
same,glycan array binding signal (z-score),[15],-0.112
same,glycan array binding signal (z-score),[16],-0.14
same,glycan array binding signal (z-score),Kdn(a2-3)Gal(b1-3)GalNAc,-0.14
same,glycan array binding signal (z-score),Kdn(a2-3)Gal(b1-4)GlcNAc,-0.117
same,glycan array binding signal (z-score),[17],3.53
same,glycan array binding signal (z-score),[18],7.75
same,glycan array binding signal (z-score),[19],1.63
same,glycan array binding signal (z-score),[20],12.7
same,glycan array binding signal (z-score),[21],2.82
same,glycan array binding signal (z-score),[22],5.4
same,glycan array binding signal (z-score),[23],9.9
same,glycan array binding signal (z-score),[24],8.33
same,glycan array binding signal (z-score),[25],1.34
same,glycan array binding signal (z-score),[26],-0.119
same,glycan array binding signal (z-score),[27],-0.074
same,glycan array binding signal (z-score),[28],-0.115
same,glycan array binding signal (z-score),[29],-0.09
same,glycan array binding signal (z-score),[30],-0.14
same,glycan array binding signal (z-score),[31],-0.156
same,glycan array binding signal (z-score),[32],-0.128
same,glycan array binding signal (z-score),[33],-0.142
same,glycan array binding signal (z-score),Neu5Ac(b2-6)GalNAc,-0.108
same,glycan array binding signal (z-score),[34],-0.134
same,glycan array binding signal (z-score),Neu5Gc(a2-3)Gal(b1-4)Glc,-0.113
